An excerpt weighted towards active compounds, which were near 2.2% of everything screened.
A549 tox-1: Nrf2 qHTS screen for inhibitors: counterscreen for cytotoxicity; A549 ARE-Fluc cells, CellTiter-Fluor viability, 18-24 h; Potency, µM (doses to about 46 µM), for the others: at the highest dose activity change, negative = cytotoxicity, actives largely listed as inhibitors; 0.16% of 390,000 active; AID 504648, 2011; note: potency is the fitted concentration of half-maximal effect; % is set by controls: 0 for no effect and ±100 for the full control effect
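A549 ARE-Fluc cells in 5% FBS OPTI-MEM, 5000 cells/well, rested 2 h then exposed to compounds in concentration-response for 18-24 h at 37 °C. Viability by CellTiter-Fluor fluorescence (Ex 405/Em 525) after 30 min; luciferase luminescence (BugLite, 15 min, RT) read afterwards.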
Nrf2 inh: Nrf2 qHTS screen for inhibitors; 2.1% of 360,000 active; A549 ARE-Fluc reporter, luciferase luminescence, 18-24 h; AID 504444, 2011; Potency, µM (top dose mostly 46 µM), for the others: at the top dose activity change, negative = inhibition, hits mostly inhibitors; note: potency is the fitted concentration of half-maximal effect; % is set by controls: 0 for no effect and ±100 for the full control effect; nearly all actives have a fitted effect of over 60% in size
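Nrf2 function is reported as luminescence of an ARE-controlled luciferase in A549 cells. Compounds were tested at several concentrations, and a CellTiter-Fluor read on the same wells flagged cytotoxicity.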
miR-21 reporter: qHTS Assay for Modulators of miRNAs and/orActivators of miR-21; Potency, µM (top dose mostly 38.3 µM), for the others: at the top dose activity change, positive = activation, hits mostly activators; 340,000 tested, under 10 active; HeLa miR-21 FLuc reporter, luciferase, 48 h;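 note: % of control where 0% means no effect; miR-21 action dims this reporter so a rising signal means less miR-21 action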
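HeLa miR-21-FLuc reporter line, endogenous miR-21; 2000 cells/well in DMEM/10% FBS; compound titration up to ~40uM final, 48 h, 37 degree Celsius; luciferase detection reagent, 15 min lysis, CCD luminescence.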
B2AR arrestin: qHTS assay of beta-arrestin-biased ligands of beta2-adrenergic receptor. beta-arrestin recruitment to beta2AR, cell-based reporter. Beta-2 adrenergic receptor (Homo sapiens), P07550. AID 492947, 2010. Potency, µM (top dose mostly 46.1 µM), without a hit: at the top dose activation, hits mostly activators. 0.02% of 330,000 active;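 note: potency is the fitted concentration of half-maximal effect; 0% = DMSO controls and full agonism = EC100 isoproterenol or metaproterenol; nearly all actives have a fitted effect of over 65% in size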
Nrf2 activator: qHTS of Nrf2 Activators; Potency, µM (series often up to 46.1 µM), for inactives: at the highest dose activation, actives largely listed as activators; 0.31% of 410,000 active; AID 624171, 2012; AREc32 ARE-luciferase reporter (MCF7-derived line), luminescence, 24 h; note: potency is the fitted concentration of half-maximal effect; % of control where 0% means no effect; nearly all actives have a fitted effect of over 65% in size
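Steps: seed AREc32_Fluc cells (1000/well, 5% FBS OPTI-MEM); incubate overnight at 37 deg C; add 23 nL compound; incubate 24 hr; add Steady-Glo; hold 30 min RT; read luminescence.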
FLuc counter 3: Nrf2 qHTS screen for inhibitors: Purified Fluc Biochemical Counterscreen for Hit Validation | shares compounds with Nrf2 inh | purified firefly luciferase, luminescence inhibition | Potency, µM (top dose mostly 57.5 µM), without a hit: at the highest dose activity change, negative = inhibition, actives largely listed as inhibitors | 4% of 1,400 active | AID 720522, 2013; note: potency is the fitted concentration of half-maximal effect; % is set by controls: 0 for no effect and ±100 for the full control effect; nearly all actives have a fitted effect of over 65% in size
Target sequence (P08659 whole entry, looked up): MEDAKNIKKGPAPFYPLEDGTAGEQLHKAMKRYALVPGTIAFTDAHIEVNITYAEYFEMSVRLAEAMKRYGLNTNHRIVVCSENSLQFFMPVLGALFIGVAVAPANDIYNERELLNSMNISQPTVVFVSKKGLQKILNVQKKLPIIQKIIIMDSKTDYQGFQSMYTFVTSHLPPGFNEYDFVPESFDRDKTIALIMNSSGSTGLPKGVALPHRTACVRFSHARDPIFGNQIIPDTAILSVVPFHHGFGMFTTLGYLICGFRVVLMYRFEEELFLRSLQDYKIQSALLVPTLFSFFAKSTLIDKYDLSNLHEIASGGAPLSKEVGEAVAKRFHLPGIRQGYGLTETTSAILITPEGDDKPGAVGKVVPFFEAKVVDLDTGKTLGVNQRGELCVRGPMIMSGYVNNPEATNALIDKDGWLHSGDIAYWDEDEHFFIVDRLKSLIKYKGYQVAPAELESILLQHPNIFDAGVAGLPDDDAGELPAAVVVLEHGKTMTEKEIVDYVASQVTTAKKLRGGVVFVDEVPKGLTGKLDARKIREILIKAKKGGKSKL
A549 tox-2: Nrf2 qHTS screen for inhibitors: A549 ARE-Fluc Cytotoxicity Counterscreen for Hit Validation; shares compounds with Nrf2 inh; A549 ARE-Fluc cells, cytotoxicity counterscreen; Potency, µM (series often up to 46.1 µM), inactives show top-dose activity change, negative = cytotoxicity, usual class: inhibitors; 2% of 1,400 active;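 note: potency is the fitted concentration of half-maximal effect; cells exposed to compounds for 18 to 24 hours; % is set by controls: 0 for no effect and ±100 for the full control effect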
Nrf2 ARE inh: Nrf2 qHTS screen for inhibitors: Nrf2 A549 ARE-Fluc Confirmation Assay for Hit Validation; shares compounds with Nrf2 inh; A549 ARE-firefly luciferase reporter, luminescence; Potency, µM (highest dose often 46.1 µM), for inactives: top-dose activity change, negative = inhibition, hits mostly inhibitors; 74% of 1,400 active; AID 720524, 2013; note: potency is the fitted concentration of half-maximal effect; % is set by controls: 0 for no effect and ±100 for the full control effect; nearly all actives have a fitted effect of over 65% in size
* marks the source's active call; other numbers are inactive results; ? = inconclusive; · = no result shown; [ ] = another dose, or the depositor's remark. Calls come from the whole dose curve; as a rule, active = well fitted curve in the direction sought with a large enough effect; inconclusive = small, poorly fitted or top-dose-only effect, or another doubt; inactive = no such curve, though single readings can be large; an effect the other way counts as inactive or inconclusive.

SMILES	A549 tox-1	Nrf2 inh	miR-21 reporter	B2AR arrestin	Nrf2 activator	FLuc counter 3	A549 tox-2	Nrf2 ARE inh
Cc1ccccc1CNC(=O)c1ccc2nc(SCc3ccc(F)cc3)n(C)c2c1	-1%	?	-8%	·	1%	·	·	·
CNC(=S)Nc1ccc(N2CCN(c3ccc(C(F)(F)F)cn3)CC2)nc1	0%	4.1µM*	4%	0%	1%	0%	-4%	6.5µM*
Cc1ccc2nc(-c3ccc(C)o3)c(Nc3ccc(Cl)cc3)n2c1	-2%	4%	·	·	·	·	·	·
COc1cccc2c1C(=O)c1c(O)c3c(c(O)c1C2=O)CC(O)(C(=O)CO)CC3OC1CC(N(C)C)C(O)C(C)O1 (centres undefined)	?	0.46µM*	·	·	-2%	?	?	0.26µM*
Cc1ccc(-n2c(SCC(=O)N3CC(=O)Nc4ccccc43)nc3ccccc3c2=O)cc1	-1%	?	0%	-1%	3%	·	·	·
CCc1ccc(NC(=O)Cn2c(SCc3ccc(C)cc3)nc3ccncc32)cc1	-1%	19%	·	·	·	·	·	·
Cc1ccc(NS(=O)(=O)c2ccc3[nH]c(=O)[nH]c3c2)cc1C	-1%	-20%	·	·	·	·	·	·
O=C(Nc1ccccc1)N1CCN(c2ccc(C(F)(F)F)cn2)CC1	-4%	6.5µM*	14%	-1%	0%	3%	-11%	9.2µM*
CC(=O)Nc1ccn(C2OC(C(COC(C)=O)NC(=O)C(COCc3ccccc3)NC(=O)OC(C)(C)C)C(OC(C)=O)C2OC(C)=O)c(=O)n1 (centres undefined)	1%	21%	·	·	·	·	·	·
O=C(NC(NC(=O)c1ccccc1)c1cccc([N+](=O)[O-])c1)c1ccccc1	-2%	11%	-8%	0%	0%	·	·	·
COc1ccc(COC(=O)C2=C(C)NC(=O)NC2c2cccc(Br)c2)cc1 (centres undefined)	-5%	?	13%	-1%	6%	1%	-4%	?
CCN(CC)S(=O)(=O)c1cc(NC(=O)c2ccc(-n3cncn3)c([N+](=O)[O-])c2)ccc1C	?	4.1µM*	30%	-1%	-1%	1%	-10%	6.5µM*
Cc1cc2c(s1)c1cnn(Cc3cccc(Cl)c3F)c(=O)c1n2C	-2%	7%	·	·	·	·	·	·
COc1ccc(N2CCN(S(=O)(=O)c3ccc(C4CCCCC4)cc3)CC2)cc1	2%	11%	2%	·	0%	·	·	·
O=C(C1CCCN(S(=O)(=O)c2ccc(Br)s2)C1)N1CCCCCC1 (centres undefined)	4%	·	3%	·	0%	·	·	·
CCCCC[n+]1ccn(C2=C([O-])c3ccccc3C(=O)/C2=N\S(=O)(=O)c2ccccc2)c1	?	?	1%	-1%	-2%	·	·	·
CCOc1ccccc1NC(=O)c1cc2cc(C)ccc2n1C	-4%	5%	14%	·	6%	·	·	·
Cc1ccc(NC(=S)NC(=O)c2ccc(F)cc2)cc1S(=O)(=O)Nc1ccccc1Cl	?	7.3µM*	?	1%	2%	-10%	-12%	?
Cc1ccc(NC(=O)CSc2ncc3c(n2)-c2ccc(Cl)cc2N(C)S3(=O)=O)cc1F	-2%	?	-1%	·	1%	·	·	·
N#Cc1nc(N2CCCC2)nc(N2CCCC2)n1	-18%	5.2µM*	13%	0%	-1%	0%	-25%	13µM*
COc1ccc(Nc2nc(-c3cccs3)nc3ccccc23)cc1S(=O)(=O)N1CCOCC1	?	9.2µM*	·	·	-1%	-21%	?	?
O=C(CSc1nnc(-c2cccnc2)s1)Nc1ccnc2ccccc12	-8%	4.1µM*	25%	0%	3%	-19%	-10%	5.2µM*
CCOc1c(OC)cccc1C1CC(=O)Nc2cc3c(cc21)OCCO3 (centres undefined)	-1%	7%	17%	0%	-1%	·	·	·
CC(C)CC[n+]1ccccc1/C=C/c1ccc(N(C)C)cc1	?	7.3µM*	?	-1%	3%	2%	?	5.8µM*
Cc1nc(N)nc(N)c1-c1ccc(Cl)c(Cl)c1	-6%	?	·	·	4%	2%	-12%	1.2µM*
SMILES	A549 tox-1	Nrf2 inh	miR-21 reporter	B2AR arrestin	Nrf2 activator	FLuc counter 3	A549 tox-2	Nrf2 ARE inh
O=S(=O)(c1ccc2c(c1)OCCO2)N1CCN(S(=O)(=O)c2cc(F)c(F)cc2F)CC1	-2%	-18%	·	·	·	·	·	·
CC1=[N+](C)c2c(ccc3cccnc23)C1(C)C	?	2.1µM*	?	0%	7%	-8%	-2%	2.6µM*
CCOc1ccc(OCc2ccc(C(=O)NN=Cc3ccc[nH]3)cc2)cc1	?	1.8µM*	·	0%	3%	-10%	?	1.8µM*
CCOC(=O)C1CCCN(C(=O)c2cc3c(Cl)nc4ccccc4c3s2)C1 (centres undefined)	0%	5.8µM*	23%	·	-3%	-1%	0%	8.2µM*
COc1ccc(C(=O)NCC(c2ccc(N(C)C)cc2)N2CCc3ccccc32)cc1OC (centres undefined)	-11%	·	5%	·	20%	·	·	·
COCCn1c(CN2CCN(c3cccc(Cl)c3)CC2)nc2c1c(=O)n(C)c(=O)n2C	-26%	6.5µM*	11%	0%	0%	-1%	-5%	·
COc1cccc(C(=O)N2CC(=O)Nc3ccc(C)cc3C2c2ccc(F)cc2)c1OC (centres undefined)	0%	8%[9.27 µM]	15%	·	2%	·	·	·
Cc1ncoc1C(=O)NC1CCCc2c1cnn2-c1ccc(C(C)(C)C)cc1 (centres undefined)	?	2.3µM*	21%	8%	0%	?	-6%	5.2µM*
Nc1ccccc1SC(CC(=O)c1ccccc1)c1cccc([N+](=O)[O-])c1 (centres undefined)	·	·	·	·	5µM*	·	·	·
COc1ccc2cc3c(N)nn(C(=O)c4ccccc4Cl)c3nc2c1	-3%	9.2µM*	?	-1%	-2%	-28%	-20%	?
CC(C)(C)c1ccccc1Nc1nc(C#N)nc(NC2CCCC2)n1	-29%	?	·	·	·	·	·	·
Cc1cccc(NC(=O)C(c2ccccc2)N2Cc3ccccc3C2=O)c1C (centres undefined)	-4%	6%	0%	·	-1%	·	·	·
CN1/C(=C\C(=O)c2cccnc2)C(C)(C)c2ccccc21	-14%	?	-33%	0%	4%	·	·	·

Assay outcomes: PubChem BioAssay, National Center for Advancing Translational Sciences (NCATS)
